# This is a sample that favours compounds with a hit; in the whole collection about 7.7% have one here.
# Sm TGR block: qHTS Assay for the Inhibitors of Schistosoma Mansoni Peroxiredoxins; Schistosoma mansoni thioredoxin glutathione reductase (TGR), Q962Y6; purified TGR, DTNB reduction, TNB absorbance 405 nm; Potency, µM (series often up to 114 µM), inactives show at the highest dose activity change, negative = inhibition, actives largely listed as inhibitors; actives 3% (n = 360,000); further: potency means the concentration at half of the fitted maximal effect; nearly all actives have a fitted effect of over 60% in size
#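 First, TGR (20 nM dispensed) and NADPH were mixed with compound. Second, a 15 min room-temperature incubation followed. Third, further NADPH and then DTNB were added to start the reaction. Finally, TNB absorbance was monitored kinetically.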
# TbPYK inhibitor: qHTS of Trypanosoma Brucei Inhibitors; TbPYK enzyme, Kinase-Glo Plus ATP luminescence, 45 min; Potency, µM (highest dose often 76.8 µM), for inactives: at the top dose activity, negative = inhibition, most hits filed as inhibitors; AID 624173, 2012; pyruvate kinase (Trypanosoma brucei), Q57TT1; actives 0.12% (n = 410,000); further: potency means the concentration at half of the fitted maximal effect; nearly all actives have a fitted effect of over 50% in size
#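 Quantitative HTS: titrated library compounds versus trypanosomal pyruvate kinase in TEA buffer (pH 7.2) containing KCl, MgCl2, BSA and Tween-20. Reactions were initiated with ADP, 130 uM final. Kinase-Glo Plus luminescence was read after 45 min at RT.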
# Giardia FBPA inh: qHTS Assay for Inhibitors of Fructose-1,6-bisphosphate Aldolase from Giardia Lamblia | purified Giardia FBPA | Potency, µM (top dose mostly 59.6 µM), without a hit: at the top dose activity, negative = inhibition, most hits filed as inhibitors | actives 0.71% (n = 290,000) | AID 2451, 2010; further: potency means the concentration at half of the fitted maximal effect; nearly all actives have a fitted effect of over 55% in size
# Target sequence (A8B2U2 whole entry, looked up): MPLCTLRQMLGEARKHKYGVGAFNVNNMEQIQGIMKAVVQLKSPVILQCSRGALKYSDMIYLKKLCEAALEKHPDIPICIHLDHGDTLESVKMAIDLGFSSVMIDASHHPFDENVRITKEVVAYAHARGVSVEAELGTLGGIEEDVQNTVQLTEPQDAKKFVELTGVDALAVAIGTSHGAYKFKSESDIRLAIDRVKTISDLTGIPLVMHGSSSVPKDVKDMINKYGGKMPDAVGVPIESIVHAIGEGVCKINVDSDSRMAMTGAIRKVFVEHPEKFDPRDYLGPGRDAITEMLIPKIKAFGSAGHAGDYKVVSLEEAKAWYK
#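 Giardia FBPA (40 nM reagent) was preincubated 10 min at RT with compound (up to 57.5 uM final), then substrate plus GAPDH/TPI/NAD/arsenate coupling system with diaphorase/resazurin was added; resorufin fluorescence (525/598 nm) was read after 20 min.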
# RE007 growth inh: qHTS Assay for Inhibitors of the HIV-1 protein Vpr; S. pombe RE007 Vpr strain, BacTiter-Glo ATP luminescence, 24 h; Potency, µM (top dose mostly 92.2 µM), without a hit: top-dose activity change, negative = less growth, hits mostly inhibitors; actives 0.21% (n = 360,000); active means well fitted falling curve with a large enough effect; inconclusive means small, poorly fitted or top-dose-only effect; inactive means no such curve, though single readings can be large or run the other way; further: potency means the concentration at half of the fitted maximal effect; nearly all actives have a fitted effect of over 50% in size
#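 Fission yeast RE007 carrying one integrated HIV-1 vpr copy, seeded at OD 0.01 in PMG+AL medium with 23 nL pinned compound. Grown 24 h at 30 degrees; viability read by BacTiter-Glo luminescence after 5 min.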
# HCMV inh: qHTS Assay for inhibitors of the human cytomegalovirus (HCMV). HFF cells, HCMV-luciferase reporter, 72 h; active compounds read low. activity change, negative = inhibition, % at 57.5 µM. actives 4.5% (n = 410,000). AID 1259415, 2018; in the data active means activity change below about -60%; inconclusive means no clear call, values can overlap the other calls; inactive means above about -39%
#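 Compounds were evaluated in HFFs infected with an HCMV luciferase reporter virus (MOI 1 PFU/cell). Luciferase in lysates collected 72 h post infection served as the replication measure.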
# FMDV antiviral: High Throughput Screening for Foot and Mouth Disease Virus Antivirals; FMDV antiviral cell-based qHTS; AID 1159524, 2015; Potency, µM (series often up to 57.9 µM), inactives show top-dose activity change, negative = inhibition, actives largely listed as inhibitors; actives 1.2% (n = 410,000); calls by dose curve; tested in HEK293T cells; further: read-out not given here; potency means the concentration at half of the fitted maximal effect; nearly all actives have a fitted effect of over 45% in size
# Active calls of the source: *; ? = inconclusive; . = not tested or not shown; ! = a repeat was not active; [ ] = remark or other dose. Unless noted, the call rests on the fitted dose curve; in most records, active means well fitted curve in the direction sought with a large enough effect; inconclusive means small, poorly fitted or top-dose-only effect, or another doubt; inactive means no such curve, though single readings can be large; an effect the other way counts as inactive or inconclusive. On the % scale 0 is the no-effect control and ±100 the full control effect.
SMILES,Sm TGR block,TbPYK inhibitor,Giardia FBPA inh,RE007 growth inh,HCMV inh,FMDV antiviral
Cc1ccc(C)c(NC(=O)CSc2nnc(CSc3nc(C)cc(C)n3)n2Cc2ccco2)c1,-66%,5%,8%,15%,26,1%
O=C(NNC(=O)c1cccnc1)c1ccncc1,2%,4%,-1%,83%,29,-2%
COc1cc(NC(=O)CSc2nnc(C)n3c2cc2oc(C)cc23)cc(OC)c1,0%,-4%,.,.,8,-2%
CCCOC(=O)c1cccc(Nc2nc(-c3cccnc3)nc3ccccc23)c1,5%,-4%,-20%,-24%,134,25µM*
CCc1nn(CC(=O)N2CCCCC2)c(=O)c2cc3sccc3n12,-1%,-9%,.,.,?,-9%
CN1CCN(C(=O)CCCN2C(=O)/C(=C/c3ccc(Cl)cc3)SC2=S)CC1,-4%,-6%,.,-22%,.,-9%
O=C(NCc1ccccn1)C1CCN(S(=O)(=O)c2cc(Cl)ccc2Cl)CC1,-7%,5%,10%,0%,-62*,-11%
CCOC(=O)C(N)CSC1CC(=O)N(CCc2ccccc2)C1=O (stereo unspecified),8.9µM*,4%,?,0%,38,-14%
Cc1cc(C)c2c(=O)nc(SCc3ccccc3C)n(C3CC3)c2n1,3%,-2%,.,.,3,0%
Clc1ccccc1OCc1nc(-c2ccccn2)no1,-2%,-3%,-6%,.,56,44%
COc1cc(C2C(C#N)=C(N)Oc3c2ccc2ccccc32)ccc1OCC(=O)Nc1ccc(C)cc1 (stereo unspecified),4%,8%,?,5%,26,?
COc1ccc(C(CNC(=O)c2cccc(S(=O)(=O)Nc3ccccc3OC)c2)N2CCCCC2)cc1 (stereo unspecified),.,0%,.,-2%,-99*,-19%
COc1cccc(-c2cccc3c2NC(=O)C3(C)Cc2cccc(F)c2)c1 (stereo unspecified),.,4%,.,-12%[18.4 µM],8,35µM*
FC(F)(F)c1ccc(N2CCN(Cc3ccc4c(c3)OCO4)CC2)nc1,-15%,5%,-5%,-11%,-64*,0%
Cc1ccccc1Nc1c(-c2ccccn2)nc2ccccn12,3%,0%,-29%,-14%,-98*,?
CC(C)(C)c1ccccc1NC(=O)CN1C(=O)NC(Cc2ccccc2)C1=O (stereo unspecified),50µM*,-6%,.,-10%,4,-11%
Cn1c(-c2cccnc2)cc2cnc(Nc3ccc4c(c3)OCO4)cc21,.,.,.,.,22,.
CCN1CCc2nc3sc(C(=O)Nc4cccc(Cl)c4C)c(N)c3cc2C1,0%,-12%,.,.,?,14µM*
CC(/C=N/n1c(-c2ccc(C)cc2)n[nH]c1=S)=C\c1ccco1,-25%,-11%,5%,-13%,17,1%
O=c1cc(-c2ccccc2)oc2cc(O)c(O)c(O)c12,.,?,10µM*,-7%,59,17%
Cc1ccc2nc(SCC(=O)Nc3ccc4c(c3)OCCO4)nc(=O)n2c1,7%,2%,.,6%,8,8%
N=c1c2c(ncn1Cc1ccco1)Oc1c(ccc3ccccc13)C2c1ccccc1 (stereo unspecified),-2%,-12%,1%,18%,-38,-25%
O=C(Nc1nc2ccccc2s1)c1ccc(N2CCCCC2)c([N+](=O)[O-])c1,-14%,4%,1%,-14%,-72*,-50%
CCCCOc1ccc(C(=O)Nc2ccc3c(c2)CCCN3S(=O)(=O)c2ccc(C)cc2)cc1,-3%,0%,.,.,?,-25%
O=C(O)c1cc(-c2ccco2)nn1-c1cccc(Cl)c1,63µM*,-4%,-4%,-15%,28,4%
SMILES,Sm TGR block,TbPYK inhibitor,Giardia FBPA inh,RE007 growth inh,HCMV inh,FMDV antiviral
CCn1c(-c2ccccc2F)nc2cc(NC(C)=O)cc(C(=O)N(C)Cc3cn(C)nc3C)c21,.,.,.,.,.,-10%
Cc1ccc(Cl)cc1NC(=O)c1ccc(CSc2nnnn2C)cc1,-29%,8%,-2%,-11%,-61*,-3%
CCN1CCN(Cc2ccc(NC(=O)c3cccc(-c4ccc5nc(NC(=O)C6CC6)sc5n4)c3)cc2C(F)(F)F)CC1,.,.,.,.,-99*,.
CC(=O)c1ccc(NC(=O)Cn2cc(S(=O)(=O)Cc3ccccc3Cl)c3ccccc32)cc1,-19%,4%[15.4 µM],.,.,0,0%
O=C(CSc1nc2ncccc2[nH]1)c1ccc(F)cc1,-1%,-10%,1%,-12%,-19,9%
COc1ccccc1OCc1nc(C#N)c(NCc2ccc(C)cc2)o1,-9%,-9%,.,.,2,-13%
CCOc1ccc(NC(=O)Cn2c(=O)oc3cc(S(=O)(=O)N4CCC(C)CC4)ccc32)cc1,0%,-5%,.,.,?,?
CCCOc1ccc(C2c3c(-c4ccccc4O)n[nH]c3C(=O)N2CCc2ccccc2)cc1OCC (stereo unspecified),1%,-2%,.,.,-90*,-22%
Cc1cc(C(=O)N/N=C/c2ccc(N(C)C)cc2)c2ccccc2n1,-5%,0%,1%,20%,3,?
O=[N+]([O-])c1cc(C(F)(F)F)ccc1N1CCCNCC1,28µM*,-3%,1%,0%,27,-10%
O=C(O)C1Cc2ccccc2N2CCCC12 (stereo unspecified),?,?,-27%,-4%,-61*,-8%
COc1ccc(CN2C(=O)C(n3ccc4ccccc43)c3cc(F)ccc32)cc1 (stereo unspecified),.,.,.,.,14,.
CC(=O)c1ccc(NC(=S)Nc2cccc3cnccc23)cc1,20µM*,-13%,2µM*,-29%,-22,-13%
COc1cc(C2c3c(-c4ccccc4O)n[nH]c3C(=O)N2CCO)ccc1OCc1ccccc1 (stereo unspecified),12%,3%,.,.,-11,-27%
Cc1[nH]nc2ncc(C(=O)c3ccccc3O)cc12,-2%,4%,4%,-2%,-82*,-27%

# Assay outcomes: PubChem BioAssay, National Center for Advancing Translational Sciences (NCATS)
